Test results from PubChem BioAssay (NCI).
About 79,000 compounds went through this panel and 15% of them were active in at least one assay; those are over-represented in the sample as a whole. Activity calls are given as the source filed them. Rule as the data show it: active = growth inhibition above about 70%; inactive = the rest.

Legend:
[1] = NCI Yeast Anticancer Drug Screen. Data for the rad50 strain (AID 155);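 also: 0% = growth of vehicle-only cultures of the same strain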; settings: S. cerevisiae rad50 strain growth inhibition, stronger effect = higher value
Summary of the method: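 Vehicle-treated cultures provide the reference for the growth inhibition reported for compound-exposed, repair-deficient yeast.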

[2] = NCI Yeast Anticancer Drug Screen. Data for the mec2-1 strain (AID 157); settings: S. cerevisiae mec2-1 strain, stronger effect = higher value
Summary of the method: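 Compounds were applied to mec2-1 yeast cells. Their growth was then compared with that of vehicle-treated cultures to give growth inhibition.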

[3] = NCI Yeast Anticancer Drug Screen. Data for the sgs1 mgt1 strain (AID 161);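 also: 0% = growth of cultures given vehicle only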; settings: S. cerevisiae sgs1 mgt1 strain, stronger effect = higher value
Summary of the method: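 This yeast growth screen uses a strain with defined DNA-repair lesions; compound-treated growth is compared with vehicle-treated growth.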

[4] = NCI Yeast Anticancer Drug Screen. Data for the cln2 rad14 strain (AID 165);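 also: 0% = growth equal to vehicle treated cultures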; settings: S. cerevisiae cln2 rad14 strain, stronger effect = higher value
Summary of the method: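 Strain: cln2 rad14 yeast, altered in cell cycle control and DNA damage repair. Read-out: growth inhibition vs vehicle.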

[5] = NCI Yeast Anticancer Drug Screen. Data for the bub3 strain (AID 167); settings: S. cerevisiae bub3 mutant strain, stronger effect = higher value
Summary of the method: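 Mutant yeast screening strain plus compound; vehicle-treated cultures serve as the 0% inhibition reference.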

[6] = NCI Yeast Anticancer Drug Screen. Data for the mlh1 rad18 strain (AID 175); settings: S. cerevisiae mlh1 rad18 strain growth inhibition, stronger effect = higher value
Summary of the method: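 A repair-deficient yeast strain is exposed to test compound, and growth is scored relative to vehicle-treated controls.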

[7] = at 5.0 µM (retest, dose inferred, filed as 0.5)
[8] = at 50.0 µM (retest, dose inferred, filed as 5.0)

Measured: growth inhibition

CC1(C)C(=O)C=CC2(C)C1CC(O)C1(C)C2CCC2(C)C(c3ccoc3)OC(=O)C3OC321 (configuration not stated)
inactive: [1]; [7] 15% | [1]; [8] 16% | [2]; [7] 4% | [2]; [8] 12% | [3]; [7] 11% | [3]; [8] 52% | [4]; [7] 4% | [4]; [8] 8% | [5]; [7] 3% | [5]; [8] 12% | [6]; [7] 16% | [6]; [8] 18% | [6]; at 50.0 µM 44.5%
active: [1]; at 50.0 µM 86.8% | [2]; at 50.0 µM 86.5% | [3]; at 50.0 µM 82.7% | [4]; at 50.0 µM 76.5% | [5]; at 50.0 µM 82.2%

CCNC(C)(C)C(SS)c1ccc(Br)cc1 (configuration not stated)
inactive: [1]; [7] 6% | [1]; [8] 10% | [1]; at 50.0 µM 66.3% | [2]; [7] 2% | [2]; [8] -3% | [2]; at 50.0 µM 57.1% | [3]; [7] -3% | [3]; [8] 18% | [4]; [7] 25% | [4]; [8] 33% | [4]; at 50.0 µM 34.9% | [5]; [7] -15% | [5]; [8] 17% | [6]; [7] -21% | [6]; [8] 20%
active: [3]; at 50.0 µM 73.8% | [5]; at 50.0 µM 84.8% | [6]; at 50.0 µM 78.6%

CCOC(=O)C(Cc1ccc(O)cc1)NCc1ccc(N(CCCl)CCCl)cc1 (configuration not stated)
active: [1]; [7] 83% | [1]; [8] 83% | [2]; [8] 94% | [3]; [8] 99% | [3]; at 50.0 µM 72.2% | [4]; [8] 84% | [5]; [8] 94% | [6]; [7] 80% | [6]; [8] 76% | [6]; at 50.0 µM 76.7%
inactive: [1]; at 50.0 µM 37.8% | [2]; [7] 36% | [2]; at 50.0 µM 69.1% | [3]; [7] 64% | [4]; [7] 52% | [4]; at 50.0 µM 56.7% | [5]; [7] 65% | [5]; at 50.0 µM 69.5%

CC(C)(C)C(Br)C(=O)NC(N)=O (configuration not stated)
active: [4]; at 50.0 µM 82.2%
inactive: [1]; [7] 1% | [1]; [8] -6% | [1]; at 50.0 µM -8% | [2]; [7] -4% | [2]; [8] 3% | [2]; at 50.0 µM -0.45% | [3]; [7] 12% | [3]; [8] -7% | [3]; at 50.0 µM -19.4% | [4]; [7] -6% | [4]; [8] 2% | [5]; [7] -3% | [5]; [8] -3% | [5]; at 50.0 µM -12% | [6]; [7] -2% | [6]; [8] -8% | [6]; at 50.0 µM 16.3%

[Cl][Sn]([c]1ccccc1)[c]1ccccc1
inactive: [1]; [7] 41% | [2]; [7] 30% | [3]; [7] 56% | [4]; [7] 34% | [4]; at 50.0 µM 54.2% | [5]; [7] 57% | [6]; [7] 30%
active: [1]; [8] 93% | [1]; at 50.0 µM 80.8% | [2]; [8] 96% | [2]; at 50.0 µM 85.8% | [3]; [8] 99% | [3]; at 50.0 µM 89% | [4]; [8] 97% | [5]; [8] 98% | [5]; at 50.0 µM 87.8% | [6]; [8] 90% | [6]; at 50.0 µM 83.5%

CCCCCCNC(=O)CI
active: [1]; [8] 88% | [2]; [8] 91% | [2]; at 50.0 µM 75.2% | [3]; [8] 87% | [5]; [8] 84% | [6]; [8] 93%
inactive: [1]; [7] -3% | [1]; at 50.0 µM 42.7% | [2]; [7] -2% | [3]; [7] -5% | [3]; at 50.0 µM 16.7% | [4]; [7] -1% | [4]; [8] 46% | [4]; at 50.0 µM -17.4% | [5]; [7] 5% | [5]; at 50.0 µM 59.2% | [6]; [7] -3% | [6]; at 50.0 µM 50.4%

O=c1c2ccccc2[se]n1-c1ccccc1
inactive: [1]; [7] 6% | [1]; [8] 29% | [2]; [7] -12% | [2]; [8] 32% | [3]; [7] -4% | [3]; [8] 23% | [4]; [7] -19% | [4]; [8] 26% | [4]; at 50.0 µM 66.6% | [5]; [7] -15% | [5]; [8] 21% | [5]; at 50.0 µM 4.2% | [6]; [7] -12% | [6]; [8] 62%
active: [1]; at 50.0 µM 70.2% | [2]; at 50.0 µM 88.8% | [3]; at 50.0 µM 81.3% | [6]; at 50.0 µM 86%

O=C1NC(=O)C([N+](=O)[O-])C(=O)N1
inactive: [1]; [7] 0% | [1]; [8] -5% | [1]; at 50.0 µM 62.9% | [2]; [7] -14% | [2]; [8] -4% | [2]; at 50.0 µM 30.1% | [3]; [7] 9% | [3]; [8] -8% | [3]; at 50.0 µM 34.5% | [4]; [7] 29% | [4]; [8] 39% | [4]; at 50.0 µM 48.5% | [5]; [7] 15% | [5]; [8] 43% | [5]; at 50.0 µM 66.8% | [6]; [7] 10% | [6]; [8] 16% | [6]; at 50.0 µM 18.8%

CC(C)(C)CC(C)(C)c1ccc(O)cc1
active: [1]; [8] 99% | [1]; at 50.0 µM 99.7% | [2]; [8] 99% | [2]; at 50.0 µM 99.7% | [3]; [8] 98% | [3]; at 50.0 µM 99.8% | [4]; [8] 99% | [4]; at 50.0 µM 99.5% | [5]; [8] 98% | [5]; at 50.0 µM 98.5% | [6]; [8] 99% | [6]; at 50.0 µM 99.6%
inactive: [1]; [7] -11% | [2]; [7] -12% | [3]; [7] -6% | [4]; [7] -7% | [5]; [7] -22% | [6]; [7] -9%
